Data published in PubChem BioAssay (EPA / NIEHS).
Several values for one entry are separate records, joined by “and”; a condition that tells them apart may be missing. Equal values may be shown once. Where a structure was tested more than once in an assay, its records may differ in their call. Activity calls are given as the source filed them. How the source made its calls: active means hit-call score of the fitted dose curve at least 0.9, where 1 is the maximum; inactive means score below 0.9.

What was measured:
[1] = read-out: Collagen III, COL3A1 (gene 1281); test: BSK_hDFCGF_CollagenIII: BioMAP Diversity Plus: hDFCGF Assay for Collagen III Biomarker Activity (AID 2283056); conditions: primary human foreskin fibroblasts; actives raise or lower the signal
Summary of the method: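 Cells: human foreskin fibroblasts, primary. Dosing followed by 24 h incubation, then ELISA for collagen III. Both increases and decreases scored relative to DMSO.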

[2] = read-out: Epidermal growth factor receptor (EGFR), EGFR (gene 1956); test: BSK_hDFCGF_EGFR: BioMAP Diversity Plus: hDFCGF Assay for Epidermal growth factor receptor (EGFR) Biomarker Activity (AID 2283057); conditions: primary human foreskin fibroblasts; actives raise or lower the signal
Summary of the method: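 EGFR levels by ELISA in human dermal fibroblast cultures, 24 h post-treatment, fitted bidirectionally versus DMSO. Parallel wells stained with sulforhodamine B to detect overt cytotoxicity.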

[3] = BSK_hDFCGF_Proliferation: Cell Proliferation Assessment in the BioMAP Diversity Plus: hDFCGF Assay (AID 2283059); conditions: primary human foreskin fibroblasts;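 further: curves fitted for both rise and fall of signal versus DMSO baseline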
Summary of the method: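 Total protein read at 560 nm after 0.1% SRB staining of TCA-fixed human skin fibroblasts, […]. Activity is fitted in both directions relative to DMSO as baseline.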

[4] = read-out: Macrophage colony-stimulating factor (MCSF), CSF1 (gene 1435); test: BSK_hDFCGF_MCSF: BioMAP Diversity Plus: hDFCGF Assay for Macrophage colony-stimulating factor (MCSF) Biomarker Activity (AID 2283060); conditions: primary human foreskin fibroblasts; actives raise or lower the signal
Summary of the method: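 M-CSF levels, determined by ELISA, are taken at 24 h after dosing human skin fibroblasts. Responses in either direction are fitted with DMSO serving as the baseline.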

[5] = BSK_hDFCGF_SRB: Viability Assessment in the BioMAP Diversity Plus: hDFCGF Assay (AID 2283061); conditions: primary human foreskin fibroblasts;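 further: cells exposed to compound for 24 h before the read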
Summary of the method: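 Cells were dosed with test chemical, cultured 24 h, fixed with 10% TCA, then stained with 0.1% SRB and read at 560 nm. The fibroblasts were human foreskin primary cells, and DMSO served as baseline.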

[6] = read-out: TIMP metallopeptidase inhibitor 1 (TIMP1), TIMP1 (gene 7076); test: BSK_hDFCGF_TIMP1: BioMAP Diversity Plus: hDFCGF Assay for TIMP metallopeptidase inhibitor 1 (TIMP1) Biomarker Activity (AID 2283062); conditions: primary human foreskin fibroblasts; actives raise or lower the signal
Summary of the method: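 Fibroblasts from human foreskin are treated with test chemical and harvested at 24 h. TIMP-1 is quantified by ELISA, and gain or loss of signal is scored against DMSO.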

[7] = read-out: Monokine induced gamma interferon (MIG), CXCL9 (gene 4283); test: BSK_hDFCGF_MIG: BioMAP Diversity Plus: hDFCGF Assay for Monokine induced gamma interferon (MIG) Biomarker Activity (AID 2283063); conditions: primary human foreskin fibroblasts; actives raise or lower the signal
Summary of the method: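 MIG signal, determined by ELISA, reflects 24 h chemical exposure of human skin primary fibroblasts. DMSO serves as negative control and baseline.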

[8] = read-out: Matrix Metallopeptidase 1 (MMP1), MMP1 (gene 4312); test: BSK_hDFCGF_MMP1: BioMAP Diversity Plus: hDFCGF Assay for Matrix Metallopeptidase 1 (MMP1) Biomarker Activity (AID 2283064); conditions: primary human foreskin fibroblasts; actives raise or lower the signal
Summary of the method: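 Human foreskin fibroblasts exposed to chemical for 24 h; MMP1 detected by ELISA, with DMSO as baseline for bidirectional fitting.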

[9] = read-out: Vascular cell adhesion molecule 1 (VCAM1), VCAM1 (gene 7412); test: BSK_hDFCGF_VCAM1: BioMAP Diversity Plus: hDFCGF Assay for Vascular cell adhesion molecule 1 (VCAM1) Biomarker Activity (AID 2283065); conditions: primary human foreskin fibroblasts; actives raise or lower the signal;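 on AC50: VCAM-1 protein level quantified by ELISA after 24 h chemical exposure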
Summary of the method: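 Cells are dosed, cultured for 24 h, then VCAM-1 is quantified by ELISA; signal increases and decreases are both fitted relative to DMSO.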

[10] = read-out: Plasminogen activator inhibitor-1 (PAI1), SERPINE1 (gene 5054); test: BSK_hDFCGF_PAI1: BioMAP Diversity Plus: hDFCGF Assay for Plasminogen activator inhibitor-1 (PAI1) Biomarker Activity (AID 2283066); conditions: primary human foreskin fibroblasts; actives raise or lower the signal
Summary of the method: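 PAI-1 levels in human dermal foreskin fibroblasts were quantified by ELISA 24 h after dosing, with gain or loss analysed against DMSO. Overt cytotoxicity was checked by sulforhodamine B total-protein staining in parallel cultures.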

[11] = read-out: Intercellular Adhesion Molecule 1 (ICAM1), ICAM1 (gene 3383); test: BSK_KF3CT_ICAM1: BioMAP Diversity Plus: KF3CT Assay for Intercellular Adhesion Molecule 1 (ICAM1) Biomarker Activity (AID 2283067); conditions: primary human keratinocytes with fibroblasts; actives raise or lower the signal
Summary of the method: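 Dose the keratinocyte/fibroblast co-culture, wait 24 h, measure ICAM-1 by ELISA, then fit increases or decreases against DMSO. Cytotoxicity is checked in parallel cultures by SRB total-protein staining.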

[12] = read-out: Interferon-gamma inducible Protein 10 (IP10), CXCL10 (gene 3627); test: BSK_KF3CT_IP10: BioMAP Diversity Plus: KF3CT Assay for Interferon-gamma inducible Protein 10 (IP10) Biomarker Activity (AID 2283068); conditions: primary human keratinocytes with fibroblasts; actives raise or lower the signal
Summary of the method: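 Human keratinocyte plus foreskin fibroblast primary co-culture exposed to test chemical for 24 h; IP-10 measured by ELISA. Concentration-response fitted bidirectionally against DMSO control as baseline.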

[13] = BSK_KF3CT_SRB: Viability Assessment in the BioMAP Diversity Plus: KF3CT Assay (AID 2283069); conditions: primary human keratinocytes with fibroblasts;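 further: fitted for both signal gain and loss against DMSO baseline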
Summary of the method: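 Overt cytotoxicity is assessed as total protein by sulforhodamine B staining in parallel human skin co-cultures at 24 h after dosing. DMSO serves as negative control and baseline.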

[14] = read-out: Interleukin-1 alpha (IL1a), IL1A (gene 3552); test: BSK_KF3CT_IL1a: BioMAP Diversity Plus: KF3CT Assay for Interleukin-1 alpha (IL1a) Biomarker Activity (AID 2283070); conditions: primary human keratinocytes with fibroblasts; actives raise or lower the signal
Summary of the method: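 Readout is IL-1a level by ELISA, compared bidirectionally with DMSO as baseline. Cells: human keratinocytes co-cultured with foreskin fibroblasts, harvested 24 h post-dose.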

[15] = read-out: TIMP metallopeptidase inhibitor 2 (TIMP2), TIMP2 (gene 7077); test: BSK_KF3CT_TIMP2: BioMAP Diversity Plus: KF3CT Assay for TIMP metallopeptidase inhibitor 2 (TIMP2) Biomarker Activity (AID 2283071); conditions: primary human keratinocytes with fibroblasts; actives raise or lower the signal
Summary of the method: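 TIMP-2 measured by ELISA at 24 h in human keratinocyte/fibroblast primary co-cultures exposed to chemicals. Both increases and decreases were fitted against DMSO. Parallel cultures were stained with SRB for total protein as an overt-cytotoxicity check.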

[16] = read-out: Transforming growth factor beta 1 (TGFb1), TGFB1 (gene 7040); test: BSK_KF3CT_TGFb1: BioMAP Diversity Plus: KF3CT Assay for Transforming growth factor beta 1 (TGFb1) Biomarker Activity (AID 2283072); conditions: primary human keratinocytes with fibroblasts; actives raise or lower the signal
Summary of the method: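 ELISA quantifies TGF-b1 at 24 h post-dose in a primary human skin co-culture of keratinocytes and fibroblasts, with gain or loss judged against DMSO. Parallel SRB total-protein staining flags overt cytotoxicity.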

[17] = read-out: Matrix Metallopeptidase 9 (MMP9), MMP9 (gene 4318); test: BSK_KF3CT_MMP9: BioMAP Diversity Plus: KF3CT Assay for Matrix Metallopeptidase 9 (MMP9) Biomarker Activity (AID 2283074); conditions: primary human keratinocytes with fibroblasts; actives raise or lower the signal;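 on AC50: MMP9 protein level quantified by ELISA in the co-culture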
Summary of the method: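 Values come from bidirectional fitting relative to DMSO of MMP-9 levels, which were measured by ELISA. Measurements were taken 24 h after chemical dosing of a keratinocyte and foreskin fibroblast co-culture.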

CD40, CD40 (gene 958) = test: BSK_LPS_CD40: BioMAP Diversity Plus: LPS Assay for CD40 Biomarker Activity (AID 2283076); conditions: primary human HUVEC with PBMC; actives raise or lower the signal
Summary of the method: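 CD40 signal, measured by ELISA, is fitted in both directions relative to DMSO vehicle. The system is an LPS-driven human vascular primary co-culture of endothelial cells and PBMC, sampled 24 h after compound addition.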

[18] = read-out: E-selectin (Homo sapiens) (UniProt P16581); test: BSK_LPS_Eselectin: BioMAP Diversity Plus: LPS Assay for Eselectin Biomarker Activity (AID 2283077); conditions: primary human HUVEC with PBMC; actives raise or lower the signal
Summary of the method: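 Signal of E-selectin, detected by ELISA, served as the endpoint; cells were umbilical vein endothelium with PBMC, read 24 h after treatment. DMSO defined baseline, and both increases and decreases were fitted.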

[19] = read-out: Interleukin-8 (IL8), CXCL8 (gene 3576); test: BSK_LPS_IL8: BioMAP Diversity Plus: LPS Assay for Interleukin-8 (IL8) Biomarker Activity (AID 2283078); conditions: primary human HUVEC with PBMC; actives raise or lower the signal
Summary of the method: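 Endothelial cells and PBMC from human donors are co-cultured, treated with chemicals and LPS, then assayed for IL-8 by ELISA after 24 h. Parallel SRB staining (0.1% SRB after 10% TCA fixation, 560 nm) flags cytotoxicity.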

Measured: AC50

E-selectin (Homo sapiens), sequence (P16581 whole entry, looked up): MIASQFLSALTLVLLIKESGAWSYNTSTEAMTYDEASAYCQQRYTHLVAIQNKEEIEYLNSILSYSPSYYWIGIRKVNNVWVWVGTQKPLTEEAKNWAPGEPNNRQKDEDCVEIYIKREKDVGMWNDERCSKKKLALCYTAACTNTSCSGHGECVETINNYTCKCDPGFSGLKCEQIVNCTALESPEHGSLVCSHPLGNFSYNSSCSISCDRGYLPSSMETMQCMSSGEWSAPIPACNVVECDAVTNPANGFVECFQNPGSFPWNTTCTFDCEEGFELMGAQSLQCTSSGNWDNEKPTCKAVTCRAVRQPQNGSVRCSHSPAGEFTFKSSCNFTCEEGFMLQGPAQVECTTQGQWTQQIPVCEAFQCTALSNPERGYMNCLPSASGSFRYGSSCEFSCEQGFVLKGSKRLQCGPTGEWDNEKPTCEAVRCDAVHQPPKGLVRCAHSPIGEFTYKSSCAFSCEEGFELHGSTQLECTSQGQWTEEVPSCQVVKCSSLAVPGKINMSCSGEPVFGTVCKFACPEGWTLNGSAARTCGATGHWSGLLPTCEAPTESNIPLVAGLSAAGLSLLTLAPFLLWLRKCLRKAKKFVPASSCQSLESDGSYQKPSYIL

CCCCC/C=C\C/C=C\CCCCCCCC(=O)OC
active: [1] 27.8 µM | [3] 5.85 µM | [4] 26.5 µM | [5] 31.5 µM | [6] 29.3 µM | [7] 35.3 µM | [8] 33.4 µM | [9] 26.9 µM | [10] 28.9 µM | [11] 31.4 µM | [12] 29 µM | [13] 31 µM | [14] 26.9 µM | [15] 30 µM | [16] 16.4 µM | [17] 26.7 µM | CD40, CD40 (gene 958) 20 µM | [18] 36.5 µM | [19] 29.5 µM
inactive: [2]

C=C[Si](OC(C)=O)(OC(C)=O)OC(C)=O
active: [1] 3.16 µM | [3] 32.4 µM and 20 µM
inactive: [1] | [2] | [4] | [5] | [6] | [7] | [8] | [9] | [10] | [11] | [12] | [13] | [14] | [15] | [17] | CD40, CD40 (gene 958) | [18] | [19]
